From paper PMC3737563, “Investigation of DNA sequence recognition by a streptomycete MarR family transcriptional regulator through surface plasmon resonance and X-ray crystallography”

What follows are sequences tested against T1, SCO3205 (MarR family regulator) (Streptomyces coelicolor, UniProt Q9KYU1 1-163) (assay: SPR (ReDCaT); 100 nM SCO3205 dimer; HBS-EP+ buffer: 10 mM HEPES pH 7.4, 150 mM NaCl, 3 mM EDTA, 0.05% (v/v) surfactant P20; 20 C; Biacore T200, ReDCaT SA chip; high values mean tight binding). Conditions: protein: recombinant; tags: N-terminal His tag plus TEV site, not removed; chain copies: 2; label: biotin linker S6 hybridised to overhang; dsDNA, one strand shown.
T1 sequence: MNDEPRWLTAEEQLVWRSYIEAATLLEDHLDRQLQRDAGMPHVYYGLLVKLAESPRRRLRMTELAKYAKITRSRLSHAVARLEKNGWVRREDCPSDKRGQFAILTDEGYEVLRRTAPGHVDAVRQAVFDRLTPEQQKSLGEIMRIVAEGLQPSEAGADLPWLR

| Sequence | binding signal [%Rmax] |
| --- | --- |
| ACGCCGATTTTGTTTAATGTTCAAGGAACCGT | 110 |
| ACGGCACGTAAAGATTGAGAGTTCAAGTAT | 87.9 |
| ACGCCGATTTTGTTTAATGTTCAAGGAAC | 109.7 ± 0.566 |
| ACTCCAATACTTGAACTCTCAATCTTTACGTGCCGT | 115 |
| ACTCCAATACTTGAACTCTCAATC | 92.7 |
| AAGAAGTTCAAGCTTCAACCAAAA | 95.2 |
| ACTCCAATACTTGAACTCTC | 7.8 |
| ACTCCAATACTTGAACTCTCAATCTTTAC | 115.8 ± 0.283 |
| ACGGCACGTAAAGATTGAGAGTTCAAGTATTGGA | 116 |
| ACTCCAATACTTGAACTCTCAATCTTTACGTG | 108 |
| TACTTGAACTCTCAATCTTTACGTGCCGT | 113.9 ± 0.424 |
| ACGGCACGTAAAGATTGAGAGTTCAAGTATTG | 112 |
| CGAGACGGTTCCTTGAACATTAAACAAAATCG | 108 |
| GACCTGTTCAAAGCTCAAGCAGAA | 48.5 |
| ACTCCAATACTTGAACTCTCAATCTT | 116 |
| CGAGACGGTTCCTTGAACATTAAA | 22 |
| TTGATGTTGAATGTTCAACCAGTC | 118 |
| ACGCCGATTTTGTTTAATGTTCAAGGAACC | 117 |
| ACGGCACGTAAAGATTGAGAGTTCAAGT | 80.4 |
| ACGCCGATTTTGTTTAATGTTCAAGGAACCGTCT | 118 |

| Sequence | binding signal [%Rmax] |
| --- | --- |
| CGAGACGGTTCCTTGAACATTAAACAAAAT | 102 |
| ACGCCGATTTTGTTTAATGTTCAAGGAA | 94 |
| ACGCCGATTTTGTTTAATGTTCAAGG | 81 |
| ACTCCAATACTTGAACTCTCAATCTTTA | 115 |
| TTTTGTTTAATGTTCAAGGAACCGTCTCG | 127.2 ± 0.636 |
| TCAATCTACGCCGATTTTGTTTAATGTTC | 5 |
| ACTCCAATACTTGAACTCTCAATCTTTACGTGCC | 110 |
| ACTCCAATACTTGAACTCTCAATCTTTACG | 119 |
| CAATACTTGAACTCTCAATCTTTA | 101 |
| ACGCCGATTTTGTTTAATGTTCAA | 29.9 |
| ACGGCACGTAAAGATTGAGAGTTCAAGTATTGGAGT | 110 |
| ACGCCGATTTTGTTTAATGTTC | 5.1 |
| ACGGCACGTAAAGATTGAGAGTTCAA | 4.7 |
| CGAGACGGTTCCTTGAACATTAAACAAAATCGGCGT | 108 |
| ACTCTCAATCTTTACGTGCCGTCAATCTA | 3.05 ± 0.354 |
| CGAGACGGTTCCTTGAACATTAAACA | 68.6 |
| CGAGACGGTTCCTTGAACATTAAACAAAATCGGC | 112 |
| CGAGACGGTTCCTTGAACATTAAACAAA | 68.4 |
| CATGGCTACTCCAATACTTGAACTCTCAA | 35.7 ± 0.566 |
| ACTCCAATACTTGAACTCTCAA | 41.3 |
